Data from the antibiotic and cytotoxicity screens of Wong et al. (2023).
Screen size: about 39,000 compounds; about 3,300 (8.5%) were called active. The sample holds actives, similar compounds and a random draw of the others, so the mix is not that of the screen.

Test system: HepG2
Assay: cytotoxicity call (relative viability < 0.9)
Conditions: 10 µM

| Structure (SMILES) | cytotoxicity call |
| --- | --- |
| OC[C@H]1CCCN1CC1CC1 | inactive |
| O=C(Nc1ccccc1)C1=C[C@H](c2ccc3c(c2)Cc2ccccc2-3)C[C@H](OCc2ccc(CO)cc2)O1 | inactive |
| Cc1ccnc([C@@H](N)C2CC2)c1 | inactive |
| Cc1ccc(S(=O)(=O)N(C)C[C@@H]2Oc3cc(C#Cc4ccncc4)ccc3S(=O)(=O)N([C@H](C)CO)C[C@H]2C)cc1 | active |
| OC[C@@H]1CCCN1 | inactive |
| Cc1cc(C2(c3cc(C)c(N)c(C)c3)CCCCC2)cc(C)c1N | active |
| COc1ccc(NC(=O)Nc2ccc3c(c2)CC(=O)N([C@H](C)CO)C[C@@H](C)[C@@H](CN(C)Cc2ccc(C(F)(F)F)cc2)O3)cc1 | active |
| Cc1ccc(S(=O)(=O)N[C@H]2CC[C@@H](CC(=O)NCc3ccc(Cl)c(Cl)c3)O[C@H]2CO)cc1 | inactive |
| C[C@H]1O[C@@H](O[C@H]2[C@@H](O)C[C@H](O[C@H]3[C@@H](O)C[C@H](O[C@H]4CC[C@@]5(C)[C@H](CC[C@@H]6[C@@H]5C[C@@H](O)[C@@]5(C)[C@@H](C7=CC(=O)OC7)CC[C@]65O)C4)O[C@@H]3C)O[C@@H]2C)C[C@H](O)[C@@H]1O | active |
| CC(C)NC(=O)Nc1ccc2c(c1)C(=O)N([C@H](C)CO)C[C@@H](C)[C@H](CN(C)S(=O)(=O)c1ccccc1)O2 | inactive |
| CCCCNc1ccc(C(=O)OCCN(C)C)cc1.Cl | active |
| COCC#Cc1ccc2c(c1)O[C@@H](CN(C)C(=O)C1CCCCC1)[C@@H](C)CN([C@H](C)CO)S2(=O)=O | inactive |
| CCS(=O)(=O)Nc1ccc2c(c1)C(=O)N(C)[C@H]1CC[C@@H](CC(=O)NCCOC)O[C@H]1CO2 | inactive |
| O=C(CN1C(=O)c2ccccc2C1=O)N1CCNCC1 | inactive |
| COc1cc(C(=O)NCc2ccc(OCCN(C)C)cc2)cc(OC)c1OC.Cl | inactive |
| C[C@@H]1CCCCO[C@H](CN(C)CC2CCCCC2)[C@H](C)CN([C@H](C)CO)C(=O)c2cc(NS(=O)(=O)c3ccc(Cl)cc3)ccc2O1 | inactive |

| Structure (SMILES) | cytotoxicity call |
| --- | --- |
| C[C@@H]1CN([C@@H](C)CO)C(=O)Cc2cc(NC(=O)Nc3ccccc3)ccc2O[C@H]1CN(C)Cc1ccc(C(F)(F)F)cc1 | active |
| Cc1ccc(S(=O)(=O)N(C)C[C@@H]2Oc3cc(C#Cc4ccncc4)ccc3S(=O)(=O)N([C@@H](C)CO)C[C@@H]2C)cc1 | active |
| C[C@@H]1CN([C@H](C)CO)C(=O)c2cccc(NC(=O)c3ccc(-c4nccs4)cc3)c2O[C@@H]1CN(C)Cc1ccccc1 | inactive |
| C[C@H]1CN([C@@H](C)CO)C(=O)c2cc(C#CCc3ccccc3)cnc2O[C@@H]1CN(C)C(=O)C1CCOCC1 | inactive |
| C[C@@H]1CN([C@H](C)CO)C(=O)c2cc(NC(=O)Nc3ccccc3)ccc2O[C@@H](C)CCCCO[C@H]1CN(C)Cc1ccc2c(c1)OCO2 | inactive |
| C[C@@H]1CN([C@H](C)CO)S(=O)(=O)c2ccc(C#Cc3ccc(F)cc3)cc2O[C@@H]1CN(C)C(=O)CN(C)C | inactive |
| CC(=O)N1[C@@H](CO)[C@H](c2ccccc2)C12CN(C(=O)CN1CCOCC1)C2 | inactive |
| C[C@@H]1CN([C@H](C)CO)C(=O)c2cc(NC(=O)Nc3ccc4c(c3)OCO4)ccc2O[C@@H](C)CCCCO[C@@H]1CN(C)S(=O)(=O)c1ccccc1 | inactive |
| CN1CCN(C(=O)C[C@@H]2CC[C@H]3[C@@H](COC[C@@H](O)CN3C(=O)C3CC3)O2)CC1 | inactive |
| C/C=C/C[C@@H](C)[C@@H](O)[C@H]1C(=O)N[C@@H](CC)C(=O)N(C)CC(=O)N(C)[C@@H]([C@@H](C)CC)C(=O)N[C@@H](C(C)C)C(=O)N(C)[C@@H](CC(C)C)C(=O)N[C@@H](C)C(=O)N[C@H](C)C(=O)N(C)[C@@H](CC(C)C)C(=O)N(C)[C@@H](CC(C)C)C(=O)N(C)[C@@H](C(C)C)C(=O)N1C | inactive |
| O=C(C[C@H]1CC[C@@H]2[C@H](COC[C@@H](O)CN2C(=O)Nc2cccc(F)c2)O1)NCCCN1CCOCC1 | inactive |
| COc1ccc(S(=O)(=O)N(C)C[C@@H]2OCCCC[C@H](C)Oc3ccc(NC(=O)NC4CCCCC4)cc3C(=O)N([C@H](C)CO)C[C@@H]2C)cc1 | inactive |
| C[C@@H]1CN([C@@H](C)CO)C(=O)c2cc(NC(=O)c3ccccc3)ccc2O[C@@H](C)CCCCO[C@H]1CN(C)CC1CCCCC1 | active |
| C[C@@H]1CCCCO[C@H](CN(C)C(=O)Cc2ccccc2)[C@@H](C)CN([C@@H](C)CO)C(=O)c2cc(NC(=O)CCC(F)(F)F)ccc2O1 | inactive |
| CC(C)NC(=O)Nc1ccc2c(c1)C(=O)N([C@H](C)CO)C[C@@H](C)[C@H](CN(C)S(=O)(=O)c1cn(C)cn1)OCCCC[C@H](C)O2 | inactive |
| C[C@H](CO)N1C[C@H](C)[C@H](CN(C)CC2CC2)Oc2ccc(NS(=O)(=O)c3ccccc3)cc2CC1=O | inactive |
